PubChem BioAssay (Tox21)
Inconclusive results are not listed. Calls of active or inactive are those of the source. Unless noted, the call rests on the fitted dose curve; in most records, active means well fitted curve in the direction sought with a large enough effect in the repeat runs; inconclusive means weak or mixed curves; inactive means no such curve, though single readings can be large; an effect the other way counts as inactive or inconclusive.

Experiments:
[1] = A CellTox Green Cytotoxicity Assay to monitor cytotoxicity in HepG2 cells - 0 hour (AID 1224882); conditions: CellTox Green fluorescence; series mostly up to 76.8 µM; further: nearly all actives have a fitted effect of over 35% in size
Method in brief: (§1)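 Read-out is fluorescence of a cyanine dye excluded from live cells that stains DNA of dead HepG2 cells, with signal proportional to cytotoxicity. Plates were read at 0, 8, 16, 24, 32 and 40 h after compound addition.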

[2] = A CellTox Green Cytotoxicity Assay to monitor cytotoxicity in HepG2 cells - 32 hour (AID 1224883); conditions: CellTox Green fluorescence; series mostly up to 76.8 µM; further: nearly all actives have a fitted effect of over 50% in size; further: potency means the concentration at half of the fitted maximal effect
Method in brief: as §1

[3] = qHTS RealTime-Glo MT Cell Viability Assay in HepG2 cells - 16 hour (AID 1224885); conditions: RealTime-Glo luminescence; series mostly up to 76.8 µM; further: nearly all actives have a fitted effect of over 50% in size; further: potency means the concentration at half of the fitted maximal effect
Method in brief: (§2)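 HepG2 cells (600/well) were dispensed with RealTime-Glo reagents, incubated 5 h at 37 °C, then treated with compounds in DMSO for up to 40 h. Nonlytic NanoLuc luminescence reflecting viable cells was read at each stated time point.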

[4] = qHTS RealTime-Glo MT Cell Viability Assay in HEK293 cells - 24 hour (AID 1224886); conditions: RealTime-Glo luminescence; series mostly up to 76.8 µM; further: nearly all actives have a fitted effect of over 50% in size; further: potency means the concentration at half of the fitted maximal effect
Method in brief: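 HEK293 cells seeded with NanoLuc/prosubstrate reagent, rested 5 h at 37 C, then dosed and kept at 37 C up to 40 h. Nonlytic real-time luminescence from viable cells read at 0, 8, 16, 24, 32 and 40 h.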

[5] = A CellTox Green Cytotoxicity Assay to monitor cytotoxicity in HEK293 cells - 16 hour (AID 1224888); conditions: CellTox Green fluorescence; series mostly up to 76.8 µM; further: nearly all actives have a fitted effect of over 35% in size; further: potency means the concentration at half of the fitted maximal effect
Method in brief: (§3)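 Nonlytic real-time cytotoxicity: HEK293 + CellTox Green reagent plated, 5 h preincubation, pintool compound addition (23 nL in DMSO), 37 C for 40 h, fluorescence measured at successive time points.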

[6] = qHTS RealTime-Glo MT Cell Viability Assay in HepG2 cells - 0 hour (AID 1224889); conditions: RealTime-Glo luminescence; series mostly up to 76.8 µM; further: nearly all actives have a fitted effect of over 50% in size
Method in brief: as §2

[7] = A CellTox Green Cytotoxicity Assay to monitor cytotoxicity in HepG2 cells - 8 hour (AID 1224890); conditions: CellTox Green fluorescence; series mostly up to 76.8 µM; further: nearly all actives have a fitted effect of over 45% in size; further: potency means the concentration at half of the fitted maximal effect
Method in brief: as §1

[8] = qHTS assay to identify small molecule antagonists of the estrogen receptor alpha (ER-alpha) signaling pathway using the BG1 cell line in the presence of 0.1 nM 17-beta-estradiol - cell viability counter screen (AID 1259241); conditions: VM7Luc4E2 (BG1) viability, CellTiter-Fluor protease, 22 h, 0.1 nM estradiol agonist added; series mostly up to 92.4 µM; further: nearly all actives have a fitted effect of over 40% in size; further: potency means the concentration at half of the fitted maximal effect
Method in brief: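 Estradiol-stimulated (0.1 nM) VM7Luc4E2 cells exposed to compounds 22 hr; viability measured by fluorescence of cleaved CellTiter-Fluor substrate after 30 min.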

[9] = qHTS assay to identify small molecule antagonists of the androgen receptor (AR) signaling pathway using the MDA cell line in the presence of 0.5 nM R1881 - cell viability counter screen (AID 1259242); conditions: MDA-kb2 viability, CellTiter-Fluor protease fluorescence, 16 h; series mostly up to 92.4 µM; further: nearly all actives have a fitted effect of over 45% in size; further: potency means the concentration at half of the fitted maximal effect
Method in brief: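 Counter screen for cytotoxicity run in the same wells as the AR antagonist reporter screen: MDA-kb2 cells were treated 16 hr with test compounds and 0.5 nM R1881, then live-cell protease activity was measured by fluorescence.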

[10] = target: Estrogen receptor (Homo sapiens) (UniProt P03372); experiment: qHTS assay to identify small molecule antagonists of the estrogen receptor alpha (ER-alpha) signaling pathway using the BG1 cell line in the presence of 0.1 nM 17-beta-estradiol (AID 1259244); conditions: VM7Luc4E2 (BG1) ERE-luciferase, antagonist mode, 0.1 nM E2, 22 h; series mostly up to 92.4 µM; further: nearly all actives have a fitted effect of over 50% in size; further: potency means the concentration at half of the fitted maximal effect
Sequence of Estrogen receptor (Homo sapiens) (P03372 whole entry, looked up): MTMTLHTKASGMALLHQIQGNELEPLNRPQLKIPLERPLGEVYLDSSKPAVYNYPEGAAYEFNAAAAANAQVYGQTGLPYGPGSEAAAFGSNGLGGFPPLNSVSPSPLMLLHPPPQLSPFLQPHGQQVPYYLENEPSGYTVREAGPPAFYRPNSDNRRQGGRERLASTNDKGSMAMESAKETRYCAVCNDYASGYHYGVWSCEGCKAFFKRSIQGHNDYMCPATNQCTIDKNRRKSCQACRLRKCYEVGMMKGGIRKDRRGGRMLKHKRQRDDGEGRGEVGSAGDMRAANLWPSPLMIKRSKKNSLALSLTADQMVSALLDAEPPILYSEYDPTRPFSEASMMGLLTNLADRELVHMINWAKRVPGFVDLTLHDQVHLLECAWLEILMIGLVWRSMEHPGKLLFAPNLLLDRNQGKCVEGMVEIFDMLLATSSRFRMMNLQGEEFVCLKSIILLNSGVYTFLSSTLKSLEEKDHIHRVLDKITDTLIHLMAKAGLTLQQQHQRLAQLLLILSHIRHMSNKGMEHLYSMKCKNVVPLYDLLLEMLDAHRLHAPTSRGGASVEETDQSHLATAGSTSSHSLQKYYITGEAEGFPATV
Method in brief: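 Cells: VM7Luc4E2, endogenous ER-alpha, 4x ERE-luc stable. Pre-culture 5 d, phenol red-free, charcoal-stripped FBS. Plated 24 h, compound + E2 0.1 nM final, 22 h 37C/5% CO2. Readout ONE-Glo luminescence.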

[11] = qHTS assay to identify small molecule HDAC inhibitors (AID 1259364); conditions: HCT-116 HDAC-Glo I/II luminescence, 2 h; series mostly up to 92.4 µM; further: nearly all actives have a fitted effect of over 45% in size; further: potency means the concentration at half of the fitted maximal effect
Method in brief: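 Luminescence from a cell-permeant luminogenic class I/II HDAC substrate reports endogenous deacetylase activity in intact HCT-116 cells treated with compounds for 2 h.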

[12] = qHTS assay to identify small molecule HDAC inhibitors - cell viability counter screen (AID 1259365); conditions: HCT-116 viability, CellTiter-Glo ATP luminescence, 2 h; series mostly up to 92.4 µM; further: nearly all actives have a fitted effect of over 50% in size
Method in brief: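 After overnight seeding at 1,500 cells per well, wild-type HCT-116 cultures took up compounds in DMSO for 2hr at 37 C. Viable cell content came from luminescence with CellTiter-Glo.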

[13] = qHTS assay to identify small molecule agonists of the sonic hedgehog signaling (Shh) pathway - cell viability counter screen (AID 1259366); conditions: NIH/3T3 Gli1-Luc viability, CellTiter-Fluor, 24 h; series mostly up to 92.4 µM; further: nearly all actives have a fitted effect of over 50% in size; further: potency means the concentration at half of the fitted maximal effect
Method in brief: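 Same-well cytotoxicity read. Gli1-Luc reporter 3T3 cells; compounds 24hr, 37C/5% CO2; CellTiter-Fluor fluorescence.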

[14] = qHTS assay to identify small molecule antagonists of the sonic hedgehog signaling (Shh) pathway - cell viability counter screen (AID 1259367); conditions: NIH/3T3 Gli1-Luc viability, CellTiter-Fluor, 24 h; series mostly up to 92.4 µM; further: nearly all actives have a fitted effect of over 55% in size; further: potency means the concentration at half of the fitted maximal effect
Method in brief: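 Seed 3T3 Gli1-Luc cells at 2,000 per well; incubate 4 hr; add compound in DMSO, then conditioned medium; incubate at 37C with 5% CO2; add CellTiter-Fluor after 23 hr; read fluorescence 1 hr later.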

[15] = qHTS assay to identify small molecule agonists of the sonic hedgehog signaling (Shh) pathway (AID 1259368; calls by dose curve;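 further: NIH/3T3-derived 3T3Gli1-Luc cells carrying a stable Gli1-driven firefly luciferase reporter; nearly all actives have a fitted effect of over 15% in size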); conditions: NIH/3T3 Gli1-Luc reporter, luciferase, 24 h; series mostly up to 92.4 µM
Method in brief: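 3T3Gli1-Luc (NIH/3T3 clone, stable Gli1-Luc); 4 hr pre-incubation, then cpd in DMSO 24 hr, 37 C/5% CO2; luciferase reagent 30 min RT; luminescence.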

[16] = A CellTox Green Cytotoxicity Assay to monitor cytotoxicity in HEK293 cells - 8 hour (AID 1224884); conditions: CellTox Green fluorescence; series mostly up to 76.8 µM; further: nearly all actives have a fitted effect of over 35% in size; further: potency means the concentration at half of the fitted maximal effect
Method in brief: as §3

[17] = qHTS assay to identify small molecule phospholipidosis (PLD) inducers (AID 1259344; active means well fitted curve in the direction sought with a large enough effect; an effect the other way counts as inactive or inconclusive); conditions: HepG2 phospholipidosis, LipidTOX Red imaging, 24 h; series mostly up to 38.3 µM
Method in brief: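 Quantitative HTS in HepG2: compound plus LipidTOX Red dye for 24 h, paraformaldehyde fixation with Hoechst 33342, widefield high-content imaging; amiodarone as positive and DMSO as negative control.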

[18] = qHTS RealTime-Glo MT Cell Viability Assay in HEK293 cells - 8 hour (AID 1224887); conditions: RealTime-Glo luminescence; series mostly up to 76.8 µM; further: nearly all actives have a fitted effect of over 50% in size; further: potency means the concentration at half of the fitted maximal effect
Method in brief: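 Cells were seeded together with NanoLuc luciferase and a prosubstrate that viable cells reduce to a luciferase substrate. After a 5 h incubation at 37 C/5% CO2, compounds were added and luminescence was measured repeatedly during 40 h of treatment.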

[19] = qHTS assay to identify small molecule antagonists of the sonic hedgehog signaling (Shh) pathway (AID 1259369; calls by dose curve; further: nearly all actives have a fitted effect of over 45% in size; further: potency means the concentration at half of the fitted maximal effect); conditions: NIH/3T3 Gli1-Luc reporter, Shh antagonist, luminescence 24 h; series mostly up to 92.4 µM
Method in brief: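 3T3Gli1-Luc, conditioned-medium-stimulated, 24hr cpd, 37C/5% CO2; Gli1-driven firefly Luc luminescence after 30min RT with luciferase reagent. Cells plated 4hr before cpd.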

[20] = target: Androgen receptor (Homo sapiens) (UniProt P10275); experiment: qHTS assay to identify small molecule antagonists of the androgen receptor (AR) signaling pathway using the MDA cell line in the presence of 0.5 nM R1881 (AID 1259243); conditions: MDA-kb2 MMTV-luciferase, R1881 0.5 nM, 16 h; series mostly up to 92.4 µM
Sequence of Androgen receptor (Homo sapiens) (P10275 whole entry, looked up): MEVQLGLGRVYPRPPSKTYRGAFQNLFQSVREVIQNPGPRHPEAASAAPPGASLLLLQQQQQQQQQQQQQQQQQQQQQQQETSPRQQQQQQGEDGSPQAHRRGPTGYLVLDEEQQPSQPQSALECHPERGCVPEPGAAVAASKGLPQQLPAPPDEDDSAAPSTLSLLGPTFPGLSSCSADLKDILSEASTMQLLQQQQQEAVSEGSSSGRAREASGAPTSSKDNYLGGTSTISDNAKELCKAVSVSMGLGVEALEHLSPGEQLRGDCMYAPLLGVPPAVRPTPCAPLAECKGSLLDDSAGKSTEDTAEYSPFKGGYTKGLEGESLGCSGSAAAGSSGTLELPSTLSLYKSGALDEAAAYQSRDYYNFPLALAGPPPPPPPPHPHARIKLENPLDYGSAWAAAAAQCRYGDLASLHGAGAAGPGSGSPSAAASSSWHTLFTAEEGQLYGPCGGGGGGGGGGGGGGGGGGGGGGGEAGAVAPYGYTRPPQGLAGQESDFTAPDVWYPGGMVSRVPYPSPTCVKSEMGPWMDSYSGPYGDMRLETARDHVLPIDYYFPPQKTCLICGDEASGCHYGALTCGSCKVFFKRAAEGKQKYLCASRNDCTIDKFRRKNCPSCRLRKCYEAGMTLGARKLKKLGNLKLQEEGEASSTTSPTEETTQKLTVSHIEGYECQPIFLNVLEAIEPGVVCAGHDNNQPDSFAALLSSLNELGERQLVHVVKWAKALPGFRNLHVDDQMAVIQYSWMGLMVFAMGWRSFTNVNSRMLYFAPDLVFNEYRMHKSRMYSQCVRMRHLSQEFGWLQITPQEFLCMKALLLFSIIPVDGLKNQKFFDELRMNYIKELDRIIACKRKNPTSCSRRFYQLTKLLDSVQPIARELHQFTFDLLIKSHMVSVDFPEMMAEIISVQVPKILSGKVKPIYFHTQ
Method in brief: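 Luciferase luminescence is the read-out: compounds are tested for suppressing 0.5 nM R1881-driven MMTV reporter activity in MDA-kb2 cells after 16 hr at 37C.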

Measured: Potency

CN(C)C1CSSSC1
inactive: [1] | [2] | [3] | [4] | [5] | [6] | [7] | [8] | [9] | [10] | [11] | [12] | [13] | [14] | [15]

CCCCCCCCc1ccc(O)cc1
inactive: [1] | [6] | [17] | [11] | [12] | [14] | [15]
active: [2] 42.7 µM | [16] 43.9 µM | [4] 4.93 µM | [7] 17.5 µM

c1ccc2c(c1)OCC(C1=NCCN1)O2 (stereo unspecified)
active: [14] 2.11 µM | [19] 0.376 µM
inactive: [1] | [2] | [16] | [18] | [5] | [6] | [7] | [8] | [9] | [17] | [12] | [15]

O=[N+]([O-])c1ccc2ccc3cccc4ccc1c2c34
inactive: [1] | [2] | [3] | [4] | [6] | [7] | [9] | [12] | [13] | [14] | [15] | [19]
active: [20] 0.863 µM

BrC(Br)Br
inactive: [1] | [2] | [16] | [4] | [5] | [6] | [8] | [9] | [11] | [12] | [13] | [14] | [15] | [19]

Oc1cccc(-c2ccccc2)c1
inactive: [1] | [2] | [16] | [5] | [6] | [7] | [8] | [9] | [10] | [11] | [12] | [13] | [15]

O=[N+]([O-])c1cc([N+](=O)[O-])c2ccccc2c1
inactive: [1] | [2] | [4] | [18] | [9] | [11] | [12] | [15]
active: [20] 4.33 µM | [19] 1.22 µM

CC(=O)[O-].CC(=O)[O-].O.O.[Cd+2]
inactive: [1] | [16] | [5] | [6] | [7] | [9] | [11] | [12] | [15]
active: [2] 27.2 µM | [13] 3.8 µM | [14] 8.51 µM | [19] 1.07 µM

ClCc1ccc(Cl)cc1Cl
inactive: [1] | [2] | [3] | [4] | [18] | [6] | [8] | [9] | [10] | [11] | [12] | [14] | [15] | [19]

CC(=O)c1ccc(-c2ccccc2)cc1
active: [20] 19.3 µM | [11] 24.3 µM
inactive: [1] | [2] | [3] | [4] | [18] | [5] | [6] | [7] | [8] | [9] | [10] | [12] | [13] | [14] | [15] | [19]

COC(=O)N(C(=O)N1CO[C@@]2(C(=O)OC)Cc3cc(Cl)ccc3C2=N1)c1ccc(OC(F)(F)F)cc1
inactive: [1] | [2] | [5] | [6] | [7] | [8] | [9] | [11] | [12] | [13] | [14] | [15]
active: [20] 23.5 µM | [10] 46.9 µM

CCCN(CCC)c1c([N+](=O)[O-])cc(S(N)(=O)=O)cc1[N+](=O)[O-]
inactive: [1] | [6] | [17] | [11] | [15]
active: [2] 26.2 µM | [3] 24.5 µM | [4] 23.3 µM | [5] 52.2 µM | [7] 23.3 µM | [13] 54.5 µM | [14] 24.3 µM

Oc1ccc2ccc3cccc4ccc1c2c34
active: [2] 54.9 µM | [3] 49 µM | [4] 15.5 µM | [18] 13.8 µM
inactive: [1] | [6] | [8] | [9] | [11] | [12] | [15]

COC(=O)N(C(=O)N1COC2(C(=O)OC)Cc3cc(Cl)ccc3C2=N1)c1ccc(OC(F)(F)F)cc1 (stereo unspecified)
inactive: [1] | [2] | [16] | [5] | [6] | [7] | [8] | [9] | [10] | [11] | [12] | [13] | [15]

CC1(C)CN=C(NN=C(/C=C/c2ccc(C(F)(F)F)cc2)/C=C/c2ccc(C(F)(F)F)cc2)NC1
active: [2] 17.4 µM | [3] 19.5 µM | [4] 43.6 µM | [7] 34.7 µM | [8] 61.1 µM | [9] 24.3 µM | [20] 17.2 µM | [10] 48.6 µM | [13] 19.3 µM | [14] 17.2 µM | [19] 6.86 µM
inactive: [1] | [6] | [11] | [12] | [15]
